What all share (test): NCI-60 one-dose screen, 48 h (100 = growth as untreated, 0 = no growth, -100 = all killed)
Common to all, as to details: 10 µM unless noted

For test [1], the system named is SR leukemia.
Test [2] deals with RPMI-8226 leukemia.
For test [3], the system named is OVCAR-8 ovarian.
The subject of test [4] is OVCAR-5 ovarian.
Test [5] relates to OVCAR-4 ovarian.
In test [6] the test system is SK-OV-3 ovarian.
Test [7] relates to IGROV1 ovarian.
Test [8] has as its system HS 578T breast.
For test [9], the system named is NCI/ADR-RES ovarian.

The panel holds about 83,000 compounds, 20% with a hit somewhere; the sample as a whole holds those more often.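 Plates (96-well) were seeded with cells, treated with compound at one concentration, and incubated for 48 hours before percent growth was determined.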 Unmarked numbers belong to inactive results. Activity calls are given as the source filed them. The calls were made as follows: active = growth percent below 10; inactive = the rest.

The values below come from PubChem BioAssay (NCI).

In the case of `CC(=O)c1c([Si](C)(C)C)c2cc(C#N)ccn2c1C(=O)c1ccc(Br)cc1`, the growth in test [1] was 87.9%; in test [2], 92.1%; in test [3], 94.8%; in test [4] it was 79%; in test [5] it was 76.2%; in test [6], 98.3%. For the same compound, the values for the growth in test [7], in [8] and in test [9] were 68.7%, 79.3% and 88.6%, respectively.

As to `CCCCSC1=C(Cl)CN(c2ccc(Cl)cc2)C1=O`, the growth in test [1] is 34.3%; in test [2], 31.7%; in test [3], 99.1%; in test [4], 104%; in test [5], 104%; in test [6], 110%. The growth in test [7] was 109%; in test [8], 107%; in test [9], 103%.

Take `COc1cc2cc(Oc3ccc(NC(=O)Nc4ccc(F)c(C(F)(F)F)c4)cc3)c(C)nc2cc1OCCN(C)C`: the growth in [1] was 1.94% (active); in test [2], 80.2%; in test [3], 102%; in test [4], 137%; in [5] it was 112%; in test [6], 116%. Besides, the values for the growth in [7], in [8] and in test [9] were 101%, 108% and 41.2%, respectively.

In the case of `CCc1nnc(NC(=O)c2cc(-c3ccc(Cl)cc3Cl)oc2C)s1`, the growth was 96.5% in test [1]; 87.7% in test [2]; 90.3% in test [3]; 92.7% in test [4]; 48.4% in test [5]; 106% in [6]. Further, the growth in test [7] is 87.8%; in [8], 86%; in test [9] it was 88.7%.

With `CN1CC[C@@H]2[C@@]3(C)CC[C@H](O)C(C)(C)[C@@H]3CC[C@@]2(C)[C@]2(C)CC[C@@]3(CO)CCC(C)(C)C[C@@H]3C12` (some centres not stated), the growth is 30.2% in [1]; 74.6% in test [2]; 97.2% in test [3]; 91.7% in test [4]; 96.7% in [5]; 108% in test [6]. The growth in test [7] was 94.8%; in [8] it was 79.2%; in [9], 96.8%.

Turning to `Cn1cc(-c2nn3cc(-c4ccncc4)nc3s2)c2cc(Br)ccc21`, the growth was 8.33% (active) in test [1]; 15.2% in test [2]; 28.8% in [3]; 73.8% in test [4]; 75.7% in test [5]; 87.6% in test [6]. Also, the growth in test [7] is 33.4%; in test [8] it was 54.3%; in test [9], 42.8%.

For `Fc1ccc(-c2cn3c(-c4c[nH]c5ccc(Br)cc45)csc3n2)cc1`, the growth in test [1] is 88.7%; in [2] it was 77.8%; in test [3] it was 74.8%; in test [4], 73.8%; in test [5], 34.3%; in [6], 84.4%. The growth in [7] was 63.7%; in test [8] it was 14%; in test [9], 48.7%.

For `Cc1ccc(CSC2=C(Cl)CN(c3ccc(Cl)cc3)C2=O)cc1`, the growth is 74.1% in test [1]; 92.8% in test [2]; 105% in [3]; 106% in test [4]; 107% in test [5]; 117% in test [6]. The growth in test [7] is 115%; in test [8], 107%; in test [9], 103%.

Take `C#C[C@]1(O)CC[C@H]2[C@@H]3CC=C4c5sc(N(C)c6ccccc6)nc5CC[C@]4(C)[C@H]3CC[C@@]21C`: the growth in test [1] was 43.7%; in test [2] it was 2.94% (active); in [3], 82%; in test [4], 92.5%; in test [5], 94%; in test [6] it was 98.7%. Also, the growth was 107% in [7], 89.8% in test [8] and 82.1% in test [9].

As to `CNc1sc(S(=O)(=O)NC)nc1S(=O)(=O)c1ccc(C)cc1`, the growth in [1] is 101%; in test [2], 99.2%; in [3], 102%; in [4] it was 92.2%; in [5], 108%; in test [6] it was 105%. Further, the values for the growth in test [7], in test [8] and in [9] were 95.1%, 103% and 103%, respectively.

`CN1CCN(CC#CCn2c3c(c4ccccc42)C[C@]2(C)[C@H]4CC=C5[C@@H]6CC(C)(C)CC[C@]6(C(=O)N6CCOCC6)CC[C@@]5(C)[C@]4(C)CC[C@H]2C3(C)C)CC1`: the growth in test [1] was -4.82% (active); in [2], 45.5%; in test [3], 84.8%; in test [4], 87.2%; in [5], 88.1%; in test [6] it was 103%. In addition, the growth in [7] is 77.6%; in [8] it was 91.3%; in test [9], 76.8%.

For `CCC1=Cc2c(OC)cccc2OC12C=Cc1c(OC)cccc1O2` (configuration not stated), the growth in test [1] is 15.2%; in [2], 25.2%; in test [3], 24.3%; in test [4], 36.5%; in [5], 76.7%; in [6], 56.5%. Moreover, the results for the growth in [7], in test [8] and in test [9] were 29.8%, 28.4% and -24.2% (active), respectively.

Regarding `COc1ccc2[nH]cc(-c3nn4cc(-c5ccncc5)nc4s3)c2c1`, the growth in [1] was 61.5%; in test [2], 43.8%; in [3], 52%; in test [4], 107%; in [5], 71.1%; in [6], 88.3%. Further, the growth in [7] is 41.4%; in test [8], 87.5%; in test [9], 48.9%.
